The values below come from article PMC12864922, “TDP-43 directly inhibits mRNA accumulation in neurites through modulation of mRNA stability”.

Residue numbers refer to the chain shown, from its start. Whole data set: some 9,900 sequences, median “r (bound/input frequency ratio)” near 0.7, cut for the highest 2% near 6.5. What follows is part of a selection rich in the highest values, with near analogues and random picks from the rest.

To fix the notation:
B1: ENSMUSG00000032194.180|Kank2|82:88;185:189 (ssRNA)
RNA: GGGAGUUCUACAGUCCGACGAUCGCUUCGAUAUCCGCAUGCUAUGGCCUCAGAGCACUCCCAGAACUAGCUUAAAGUGACAGGCUUUGCUGAAAUCCAAAGGGACAAAAGAGUAGUUUUAUGUUACACACAUUGUUUUUAAUGCCCUGGAGCUCCUGCUGGUGACAGGAGAGACAGACAGGCUGCACCUUUCUCUAACUGGGGUUCCUUUCUGGCCCCAGGAUCUCACACACGUUCGUGGGGGGAUUUUGUUGUUGUUUCUUUGUUUCUUUUCUUCAUAAAGAAGAAAAAGGAAACAACUUCUCUCUUGCGGUCGCACUAGUGUGGAAUUCUCGGGUGUCAAGG
B2: ENSMUSG00000061578.618|Ksr2 (ssRNA)
RNA: GGGAGUUCUACAGUCCGACGAUCGCUUCGAUAUCCGCAUGCUAGUGGCUUGCCUGGCUGGCCUGUGAUAUAGUGGACUGUCUUAGUGAUCGGACUUCAGGGAGCAACCUAUAGGAAAUGCAAAGGCUUAGAGGGGACGGACAGCUCCCUGACCCUGGAUGGCCAGGAAUGGUGCUAGCUAGGGUGUGAGCCAAGCCCUUGAGGCUACUGUGAGUUAUGAGAUGUGUCCAACCCUCAGCCCACAGACUGCAUAUGCCCCAGGACAGCUGUGAAGGUGACCCAAUACAAAAUCGUAAACUAACUUCUCUUGCGGUCGCACUAGUGUGGAAUUCUCGGGUGUCAAGG
B3: ENSMUSG00000061578.593|Ksr2 (ssRNA)
RNA: GGGAGUUCUACAGUCCGACGAUCGCUUCGAUAUCCGCAUGCUAUCUGGGAUAAAAAAAAAAAGUCAAAAGAAAUAAAAUAUGAUUCAGGCAAAUUCAAUGCAACUCAAAAUUUCCACCAAUCCCAUAUUGUCCCUAGCAAUGACAAAAUUAUUUGCAAGACAGACCCUGUGACCUGUAGAGGCAAAAUAUAUGGUGGCUUGCCUGGCUGGCCUGUGAUAUAGUGGACUGUCUUAGUGAUCGGACUUCAGGGAGCAACCUAUAGGAAAUGCAAAGGCUUAGAGGGGACGGACAGCUCCCUGACCCUCUUGCGGUCGCACUAGUGUGGAAUUCUCGGGUGUCAAGG
B4: ENSMUSG00000061578.1182|Ksr2 (ssRNA)
RNA: GGGAGUUCUACAGUCCGACGAUCGCUUCGAUAUCCGCAUGCUAUGUCCUCGGGUGUCUCUGCUGUAUAUAGGCCAGUCACAAGCCCUUCUAAAAGCCUGCUCUUGUCUGCUUUUGUUUCUCCACCAUGCCCCCUGCCACCUCUUCUGACAGUGCUCAGAUUUAUCAGCCACCUGACCCACAGACCCAUAUGGACACACUAGAAAGCCCAUCCUAGGUCUUUCCAUGGUCUCUCACACCCCUGUCCCCGUCCCCUCCACCCCCCGGCAGCAUGCUUCACUCUAUGAAUGAGCCGCUGGGAUAUUCUCUUGCGGUCGCACUAGUGUGGAAUUCUCGGGUGUCAAGG
B5: ENSMUSG00000061578.1463|Ksr2|60:64 (ssRNA)
RNA: GGGAGUUCUACAGUCCGACGAUCGCUUCGAUAUCCGCAUGCUAUAGGUGGGUAGAUAGGUAUAUGAAUGAAUGGAUGAAUGGAUGGGUGAAUGGAUGGAUAGCAUACUGAAUAAAUGGAUGGAUGGAUGGAUUGAUUUGUGAAUGAAUGGAUGAAUGGAUGGGUAGGUGGGUGGAUGCAUAGGCAAGUAGAUGAAUGAAUAUGUGGGUAGAAGGGUGAGUGGGUGGAUGAAUGGAUGGAUAGGUUGGUAGGUUAAUGUAUUCGUGGAUGGGUGAAUGGAUGGAUGGAUAGAUAGAUGGGAAGGCUCUUGCGGUCGCACUAGUGUGGAAUUCUCGGGUGUCAAGG
B6: ENSMUSG00000061578.1466|Ksr2|42:46 (ssRNA)
RNA: GGGAGUUCUACAGUCCGACGAUCGCUUCGAUAUCCGCAUGCUAUAUGAAUGAAUGGAUGAAUGGAUGGGUGAAUGGAUGGAUAGCAUACUGAAUAAAUGGAUGGAUGGAUGGAUUGAUUUGUGAAUGAAUGGAUGAAUGGAUGGGUAGGUGGGUGGAUGCAUAGGCAAGUAGAUGAAUGAAUAUGUGGGUAGAAGGGUGAGUGGGUGGAUGAAUGGAUGGAUAGGUUGGUAGGUUAAUGUAUUCGUGGAUGGGUGAAUGGAUGGAUGGAUAGAUAGAUGGGAAGGUGGAUGGACAGAUGGAUGCUCUUGCGGUCGCACUAGUGUGGAAUUCUCGGGUGUCAAGG
B7: ENSMUSG00000061578.1469|Ksr2 (ssRNA)
RNA: GGGAGUUCUACAGUCCGACGAUCGCUUCGAUAUCCGCAUGCUAUGGAUGGGUGAAUGGAUGGAUAGGUAUGUGAAUAAAUGGAUGGAUGGAUGGAUUGAUUUGUGAAUGAAUGGAUGAAUGGAUGGGUAGGUGGGUGGAUGCAUAGGCAAGUAGAUGAAUGAAUAUGUGGGUAGAAGGGUGAGUGGGUGGAUGAAUGGAUGGAUAGGUUGGUAGGUUAAUGUAUUCGUGGAUGGGUGAAUGGAUGGAUGGAUAGAUAGAUGGGAAGGUGGAUGGACAGAUGGAUGGAUGGAUAGAUAGAUGGACUCUUGCGGUCGCACUAGUGUGGAAUUCUCGGGUGUCAAGG
B8: ENSMUSG00000061578.1468|Ksr2|30:34 (ssRNA)
RNA: GGGAGUUCUACAGUCCGACGAUCGCUUCGAUAUCCGCAUGCUAGAUGAAUGGAUGGGUGAAUGGAUGGAUAGCAUACUGAAUAAAUGGAUGGAUGGAUGGAUUGAUUUGUGAAUGAAUGGAUGAAUGGAUGGGUAGGUGGGUGGAUGCAUAGGCAAGUAGAUGAAUGAAUAUGUGGGUAGAAGGGUGAGUGGGUGGAUGAAUGGAUGGAUAGGUUGGUAGGUUAAUGUAUUCGUGGAUGGGUGAAUGGAUGGAUGGAUAGAUAGAUGGGAAGGUGGAUGGACAGAUGGAUGGAUGGAUAGAUACUCUUGCGGUCGCACUAGUGUGGAAUUCUCGGGUGUCAAGG
B9: ENSMUSG00000061578.1469|Ksr2|24:28 (ssRNA)
RNA: B7 RNA with G67C, U68A, A69U, U70A, G71C
B10: ENSMUSG00000061578.1472|Ksr2|6:10 (ssRNA)
RNA: GGGAGUUCUACAGUCCGACGAUCGCUUCGAUAUCCGCAUGCUAGAUAGCAUACUGAAUAAAUGGAUGGAUGGAUGGAUUGAUUUGUGAAUGAAUGGAUGAAUGGAUGGGUAGGUGGGUGGAUGCAUAGGCAAGUAGAUGAAUGAAUAUGUGGGUAGAAGGGUGAGUGGGUGGAUGAAUGGAUGGAUAGGUUGGUAGGUUAAUGUAUUCGUGGAUGGGUGAAUGGAUGGAUGGAUAGAUAGAUGGGAAGGUGGAUGGACAGAUGGAUGGAUGGAUAGAUAGAUGGACAGGUGGUUGGUGGAUAACUCUUGCGGUCGCACUAGUGUGGAAUUCUCGGGUGUCAAGG
B11: ENSMUSG00000061578.1467|Ksr2|36:40 (ssRNA)
RNA: GGGAGUUCUACAGUCCGACGAUCGCUUCGAUAUCCGCAUGCUAUGAAUGGAUGAAUGGAUGGGUGAAUGGAUGGAUAGCAUACUGAAUAAAUGGAUGGAUGGAUGGAUUGAUUUGUGAAUGAAUGGAUGAAUGGAUGGGUAGGUGGGUGGAUGCAUAGGCAAGUAGAUGAAUGAAUAUGUGGGUAGAAGGGUGAGUGGGUGGAUGAAUGGAUGGAUAGGUUGGUAGGUUAAUGUAUUCGUGGAUGGGUGAAUGGAUGGAUGGAUAGAUAGAUGGGAAGGUGGAUGGACAGAUGGAUGGAUGGACUCUUGCGGUCGCACUAGUGUGGAAUUCUCGGGUGUCAAGG
B12: ENSMUSG00000061578.1465|Ksr2|48:52 (ssRNA)
RNA: GGGAGUUCUACAGUCCGACGAUCGCUUCGAUAUCCGCAUGCUAUAGGUAUAUGAAUGAAUGGAUGAAUGGAUGGGUGAAUGGAUGGAUAGCAUACUGAAUAAAUGGAUGGAUGGAUGGAUUGAUUUGUGAAUGAAUGGAUGAAUGGAUGGGUAGGUGGGUGGAUGCAUAGGCAAGUAGAUGAAUGAAUAUGUGGGUAGAAGGGUGAGUGGGUGGAUGAAUGGAUGGAUAGGUUGGUAGGUUAAUGUAUUCGUGGAUGGGUGAAUGGAUGGAUGGAUAGAUAGAUGGGAAGGUGGAUGGACAGACUCUUGCGGUCGCACUAGUGUGGAAUUCUCGGGUGUCAAGG

Sequence of TDP-43 (Q13148 whole entry): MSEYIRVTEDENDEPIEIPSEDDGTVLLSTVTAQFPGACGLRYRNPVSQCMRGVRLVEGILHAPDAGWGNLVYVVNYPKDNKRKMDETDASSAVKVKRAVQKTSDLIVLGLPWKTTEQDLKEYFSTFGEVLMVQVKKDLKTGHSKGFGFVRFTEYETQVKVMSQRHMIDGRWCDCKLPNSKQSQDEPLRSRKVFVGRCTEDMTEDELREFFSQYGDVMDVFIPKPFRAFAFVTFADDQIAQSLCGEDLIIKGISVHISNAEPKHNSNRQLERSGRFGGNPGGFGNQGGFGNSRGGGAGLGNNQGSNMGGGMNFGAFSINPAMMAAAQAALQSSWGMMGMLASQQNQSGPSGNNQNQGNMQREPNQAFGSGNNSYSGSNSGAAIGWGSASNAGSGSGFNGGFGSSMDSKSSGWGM

The target in this experiment is TDP-43 (Homo sapiens, UniProt Q13148 1-414). As to the kind of experiment: RNA Bind-n-Seq with designed 260-mer pool; 25 mM Tris-HCl, 150 mM KCl, 3 mM MgCl2, BSA (printed 500 mg/mL), 20 units/mL SUPERase IN; pH not stated; 500 nM RNA pool, 1 h, 4 C; TDP-43 5, 50, 500 nM; high values mean tight binding. The conditions noted are these: protein: recombinant; tags: SBP (GST cleaved off with PreScission; pGEX-GST-SBP). The gist of the method:
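Binding (R) is the ratio of each oligo's mapped-read-normalized abundance in the bound fraction to its abundance in the input. To obtain it, SBP-tagged recombinant TDP-43 (5, 50 or 500 nM) on streptavidin beads was incubated with 500 nM of an in vitro-transcribed 260-nt 3′ UTR oligo pool for 1 h at 4 °C in 25 mM Tris-HCl, 150 mM KCl, 3 mM MgCl2, BSA and SUPERase IN. The RNA retained after washing was released with biotin, then reverse transcribed, amplified by PCR and sequenced.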
B1: the binding signal was 0.125 R (bound/input frequency ratio).

For the molecule B2, the binding signal was 0.616 R (bound/input frequency ratio).

For B3, the binding signal is 0.762 R (bound/input frequency ratio).

B4: the binding signal is 0.904 R (bound/input frequency ratio).

For the molecule B5, the binding signal is 4.6 R (bound/input frequency ratio).

As to B6, the binding signal was 6.95 R (bound/input frequency ratio).

Turning to B7, the binding signal was 5.88 R (bound/input frequency ratio).

Take B8: the binding signal was 8.93 R (bound/input frequency ratio).

Consider B9, for which the binding signal is 12.1 R (bound/input frequency ratio).

For the molecule B10, the binding signal was 5.45 R (bound/input frequency ratio).

Turning to B11, the binding signal is 6.51 R (bound/input frequency ratio).

As for B12, the binding signal is 5.93 R (bound/input frequency ratio).
